aDG glyco up = activators of alpha-DG glycosylation, primary screen, uHTS, Pro5-aDG cells, AlphaScreen | activation, % at 10 µM | alpha-DG glycosylation AlphaScreen (IIH6); 0% Pro5, 100% B10-LARGE cell signal | 0.22% of 360,000 active;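 active = activation of at least 8% versus controls, or a plate z-score of at least 8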;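 also: Pro5 are CHO cells carrying HIG-tagged alpha-DG that lacks glycosylation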
MPTP inh = mitochondrial permeability transition pore inhibitors, primary screen, biochemical, isolated mouse mitochondria, absorbance | AID 602449, 2012 | 1.4% of 360,000 active | inhibition, % at 10 µM | Ca2+ swelling absorbance, 30 min;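 active = inhibition of 50% or more, scaled per plate between neutral and stimulator controls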
NadD block = inhibitors of S. aureus NadD, primary screen, biochemical, colorimetric, uHTS; AID 602399, 2012; 0.78% of 360,000 active; purified NadD enzyme, colorimetric absorbance read-out; Nicotinate-nucleotide adenylyltransferase NadD (Staphylococcus aureus N315); inhibition, % at 20 µM; in the data active = inhibition above about 26%
TAG inh = inhibitors of triacylglycerol accumulation, primary screen, cell-based, uHTS, fluorescence, H9c2; H9c2 cells, Nile Red lipid (TAG) fluorescence; cells loaded with 200 µM oleic acid; inhibition, % at 12.5 µM; 0.66% of 230,000 active; AID 651582, 2012;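 active = pattern-corrected inhibition of lipid staining of at least 50% with the nuclear-stain viability signal not falling by more than 50%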
MPTP counter = fluorescence retest of MPTP screen hits in isolated mitochondria, single concentration. membrane potential, Rhodamine 123 fluorescence. shares compounds with MPTP inh. inhibition, % at 10 µM. 78% of 5,000 active. AID 624504, 2012; in the data active = inhibition above about 22%
MPTP swell DR = mitochondrial permeability transition pore inhibitors, dose response, biochemical, absorbance, uHTS hits. shares compounds with MPTP inh. isolated mitochondria swelling. IC50, µM. 58% of 780 active. AID 651561, 2012; in the data active = IC50 below about 20 µM
MPTP counter DR = fluorescent counter-screen in isolated mitochondria, dose response, counter-screen for MPTP inhibitor project, biochemical, fluorescence, uHTS hits; shares compounds with MPTP inh; isolated mitochondria counterscreen, fluorescence read-out; IC50, µM; 49% of 780 active; in the data active = IC50 below about 80 µM
Each line names hits and unclear results; the compound was inactive in the other large screens (follow-up assays come after a bar, where shown). Sampled rows, rich in hits. Any-hit rate of the full collection: about 2.7%.

FC(F)(F)c1nnc(N2CCN(c3ccc(Cl)cc3)CC2)s1	none
FC(F)(F)C1=Nc2cccc3cccc(c23)N1	MPTP inh 103, NadD block 72 | MPTP counter 71
COc1ccccc1NC(=O)c1nnn(Cc2ccccc2)c1NC(C)=O	none (no result: TAG inh)
COC(=O)Cn1c(=NC(=O)c2ccc(S(=O)(=O)N3CCc4ccccc4C3)cc2)sc2cc(OC)ccc21	none (no result: TAG inh)
CC(C)N(CCC(=O)c1ccc2ccccc2c1)Cc1ccccc1	MPTP inh 99 | MPTP counter inactive
Cc1nc2ccccc2nc1SCC(=O)c1ccccc1	MPTP inh 75 (no result: TAG inh) | MPTP counter 71
CCCCNC(=S)Nc1ccc(SC(F)F)cc1	MPTP inh 97.8 | MPTP counter 73.0
N=c1c(-c2nc3ccccc3[nH]2)cc(C(=O)c2ccco2)nn1-c1ccccc1	none (no result: TAG inh)
Cc1ccc(Cl)cc1NC(=O)Nc1cccs1	MPTP inh 87 | MPTP counter 86
CN1CCCC(OC(=O)c2ccccc2F)C1 (configuration not stated)	none (no result: TAG inh)
COc1ccccc1OCCNC(=O)Nc1ccc(Br)cc1	MPTP inh 85 | MPTP counter 82
CCOC(=O)C1CCCN(CC(O)COCc2ccccc2OC)C1 (configuration not stated)	none (no result: TAG inh)
CCc1ccc(C(c2ccc(CC)cc2)C(Cl)Cl)cc1	none (no result: TAG inh)
COc1ccc(Cl)cc1NC(=O)CSc1nnc(Cc2ccc(C)cc2)c(=O)[nH]1	MPTP inh 63 | MPTP counter 67
COc1ccc(N2CC(C(=O)N3CCN(C(=O)c4ccco4)CC3)CC2=O)cc1 (configuration not stated)	none (no result: TAG inh)
Cc1nc(N)sc1C(=O)N1N=N1	none
CSCC[C@H](NC(=O)[C@H]1CC[C@H](CNC(=O)[C@@H](N)Cc2ccccc2)CC1)C(=O)O	none (no result: TAG inh)
COc1cc(NC(=O)NCCN2CCN(c3ccc(Cl)cc3)CC2)ccc1C	MPTP inh 69.8 | MPTP counter inactive | MPTP swell DR inactive | MPTP counter DR 73.2
Cc1ccc(S(=O)(=O)Nc2ccccc2C(C(=O)OC(C)(C)C)C(=O)OC(C)(C)C)cc1	none (no result: NadD block, TAG inh)
COC(=O)Cc1c(C)c2ccc(OCC(C)=O)c(C)c2oc1=O	none
COc1ccc(-c2c(-c3ccccc3)n(C)c3ccccc23)cc1	none
COc1ccccc1NC(=O)C(C)N1C(=O)C2CCCCC2C1=O (configuration not stated)	none
N#Cc1ccc(NC(=O)NN2CCCCCC2)cc1	MPTP inh 101.5 | MPTP counter 86.6
c1ccc2c(c1)oc1c(N3CCOCC3)ncnc12	none (no result: TAG inh)
COc1cc(OC)cc(-c2c(Sc3ccccc3)c3cc(-c4ccc5c(c4)OCCO5)ccc3n2C)c1	none (no result: TAG inh)
COc1ccc(NC(=O)/C=C/c2ccc(Br)o2)cn1	none
COc1ccccc1-n1cnc2cc(NS(=O)(=O)c3ccc(Br)cc3)ccc21	MPTP inh 54.9 (no result: TAG inh) | MPTP counter 50.2
COC(=O)c1ccc(NC(=S)NCCc2cccc(C)c2)cc1	MPTP inh 87.7 | MPTP counter 90.8
CCOC(=O)c1ccc(NC(=S)NCc2ccco2)cc1	MPTP inh 65 | MPTP counter 72
O=C(NCCc1ccccc1)c1nccc2ccccc12	none
O=Cc1c[nH]c2ccc(S(=O)(=O)N3CCCCC3)cc12	none
Oc1c(Cl)cc(Cl)cc1/C=N/NC(=S)NC1CC2C=CC1C2 (configuration not stated)	MPTP inh 88.7 | MPTP counter 62.5
O=C(NCc1ccco1)c1ccccc1NS(=O)(=O)c1cccs1	none (no result: TAG inh)
O=C(c1cccc(S(=O)(=O)N2CCN(c3ccccc3)CC2)c1)N1CCCC(C(F)(F)F)C1 (configuration not stated)	MPTP inh 68.2 | MPTP counter 71.5
CN1CCN(C(c2ccccc2)c2ccccc2)CC1	none
C[C@H]1CNC(=O)c2c(C(=O)N[C@@H](Cc3c[nH]c4ccccc34)C(=O)OC(C)(C)C)ncn21	none
CC(C)(C)C(=O)Nc1cc2c3c(c1)CCN3C(=O)CC2	none (no result: TAG inh)
COc1ccc(NC(=O)NCCCN2CCN(c3cc(C)ccc3C)CC2)cc1	MPTP inh 82.5 | MPTP counter inactive | MPTP swell DR 15.4 | MPTP counter DR 39.4
CCOC(=O)CN(C(=O)CSc1nnc(CNc2ccc(C)cc2C)n1CC)c1ccccc1	none
COc1ccc(C(CNCC(O)COc2c(C)ccc(C)c2C)N(C)C)cc1 (configuration not stated)	none (no result: TAG inh)
COc1ccccc1CNC1CCCc2ccccc21 (configuration not stated)	none
CN=C1c2c(-c3ccccc3)c3cc(OC)ccc3n2CCN1C	MPTP inh 67.9 | MPTP counter inactive | MPTP swell DR 10.1 | MPTP counter DR inactive
O=C(COC(=O)c1cccs1)NCc1ccco1	none
Cc1ccc(NC(=O)Cn2c(=O)oc3cc(S(=O)(=O)N4CCC(C)CC4)ccc32)cc1C	MPTP inh 70 | MPTP counter 90
O=c1[nH]c(CN2CCN(C/C=C/c3ccccc3)CC2)nc2ccccc12	none (no result: TAG inh)
N#C/C(=N\Nc1cccc(C(F)(F)F)c1)C(=O)c1ccsc1	MPTP inh 84 | MPTP counter 57
CCOC(=O)N1CCC(N2C(=O)c3ccc(C(=O)Nc4ccc(OC)cc4)cc3C2=O)CC1	none (no result: TAG inh)
COc1[nH]c(/N=C/c2ccccc2)c(C#N)c1C#N	MPTP inh 86.8 | MPTP counter 33.1
O=C(CSc1ncnc2c1cnn2-c1ccccc1)Nc1ccccc1	MPTP inh 80 (no result: TAG inh) | MPTP counter 43
COc1ccccc1Nc1nc(-c2c(C)nc3ncccn23)cs1	MPTP inh 71 | MPTP counter 50
N#CCCn1nc(-c2ccc(Br)cc2)cc1Nc1ccccc1NC(=O)C(F)(F)F	MPTP inh 95.0 (no result: TAG inh) | MPTP counter 83.7
COC(=O)c1cc([N+](=O)[O-])c(C)c(C)n1	MPTP inh 54.3 | MPTP counter inactive | MPTP swell DR inactive | MPTP counter DR inactive
CC(=O)c1ccc(OCc2cc(C(=O)N3CCC(c4ccncc4)CC3)no2)cc1	MPTP inh 96.1 (no result: TAG inh) | MPTP counter 86.8
CNC(=S)Nc1ccc(C23CC4CC(CC(C4)C2)C3)cc1	MPTP inh 52 (no result: TAG inh) | MPTP counter 66

Screens as filed in PubChem BioAssay.
